HP1b binding inh – HP1-beta chromodomain-methylated histone interaction inhibition; P83916; AlphaScreen HP1-beta / biotin-H3K9me3 peptide binding; Potency, µM (series often up to 114 µM), for inactives: at the highest dose activity change, negative = inhibition, usual class: inhibitors; hit rate 0.56% among 390,000; AID 540317; further: potency means the concentration at half of the fitted maximal effect; nearly all actives have a fitted effect of over 70% in size
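AlphaScreen: HP1-beta (50 nM) preformed 30 min with biotin-H3(1-18)K9me3 peptide (50 nM) in PBS pH 7.4, 0.01% Tween-20. Compound added for 30 min at RT, then streptavidin donor/nickel chelate acceptor beads (10 ug/mL) for 30 min.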
PLK1 PBD block – PLK1 (human) polo-box domain binding inhibition. Plk1 PBD binding of FITC phosphopeptide, fluorescence polarization. Potency, µM, inactives show max response, negative = inhibition, usual class: inhibitors. hit rate 2.8% among 360,000. P53350; further: potency means the concentration at half of the fitted maximal effect; series mostly up to about 57 µM; on the % scale 0 is the no-effect control and ±100 the full control effect; nearly all actives have a fitted effect of over 65% in size
PI5P4Ka inh – blocks human PI5P4K alpha kinase activity; P48426; PI5P4Kalpha enzyme, ADP-Glo luminescence, 60 min; hits give low values; max response, %; hit rate 1.2% among 330,000; AID 652105; active means max response of -50% or lower; inconclusive means between -30% and -50%; inactive means -30% or higher; further: value at the top dose of about 77 µM; on the % scale 0 is the no-effect control and ±100 the full control effect
Target sequence (P48426 whole entry, looked up): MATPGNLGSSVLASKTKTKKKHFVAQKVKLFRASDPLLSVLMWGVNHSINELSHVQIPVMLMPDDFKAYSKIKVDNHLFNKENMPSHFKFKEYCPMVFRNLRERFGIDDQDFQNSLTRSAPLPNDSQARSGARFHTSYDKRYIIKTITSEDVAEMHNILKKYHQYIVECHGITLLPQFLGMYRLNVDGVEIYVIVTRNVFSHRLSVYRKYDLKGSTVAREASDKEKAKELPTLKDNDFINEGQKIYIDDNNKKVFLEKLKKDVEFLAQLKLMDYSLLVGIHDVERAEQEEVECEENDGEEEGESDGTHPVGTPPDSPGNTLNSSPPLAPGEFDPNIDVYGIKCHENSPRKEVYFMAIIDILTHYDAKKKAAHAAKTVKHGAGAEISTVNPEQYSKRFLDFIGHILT
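qHTS, 1536-well: enzyme/substrate mix, compound by pin tool, 5 microM ATP final; RT 60 min; ADP-Glo reagents 1 (45 min) then 2 (30 min); luminescence.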
G9a inh – blocks human histone lysine methyltransferase G9a. hit rate 8.8% among 350,000. Potency, µM (highest dose often 102 µM), without a hit: at the highest dose activity, negative = inhibition, usual class: inhibitors. AID 504332. G9a H3K9 monomethylation, AlphaScreen, 2 h; further: potency means the concentration at half of the fitted maximal effect; on the % scale 0 is the no-effect control and ±100 the full control effect; nearly all actives have a fitted effect of over 75% in size
Target sequence (Q96KQ7 913-1193 limits assumed): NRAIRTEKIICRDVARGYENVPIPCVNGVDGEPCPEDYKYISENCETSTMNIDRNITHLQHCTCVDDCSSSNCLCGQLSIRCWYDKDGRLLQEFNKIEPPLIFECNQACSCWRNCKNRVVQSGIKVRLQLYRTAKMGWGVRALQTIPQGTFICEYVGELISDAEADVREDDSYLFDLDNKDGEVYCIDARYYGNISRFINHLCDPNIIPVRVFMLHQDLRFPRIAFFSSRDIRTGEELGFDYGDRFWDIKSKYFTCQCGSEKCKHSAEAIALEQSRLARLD
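AlphaScreen read-out: biotin-H3K9 peptide (500 nM) methylation by 20 nM enzyme with 20 uM SAM, 2 h at room temperature after 15 min compound preincubation; anti-monomethyl H3K9 antibody plus donor/acceptor beads, 10 min dark.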
BAZ2B block – blocks human BAZ2B; hit rate 4.4% among 360,000; Q9UIF8; AlphaScreen BAZ2B-H3K14Ac peptide displacement; Potency, µM (titrated, usually from 114 µM), inactives show at the highest dose activity change, negative = inhibition, most hits filed as inhibitors; further: potency means the concentration at half of the fitted maximal effect; on the % scale 0 is the no-effect control and ±100 the full control effect; nearly all actives have a fitted effect of over 60% in size
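Compounds, titrated to a top concentration of 110 uM, were incubated 30 min at room temperature with preformed BAZ2B/acetyl-K14 H3 peptide complex (50 nM each). Proximity signal was measured by AlphaScreen after 20 min with beads.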
JMJD2A Tudor inh – JMJD2A Tudor domain (human) inhibition; AlphaScreen JMJD2A-Tudor / H3K4me3 peptide binding; hit rate 4.4% among 390,000; Potency, µM (highest dose often 114 µM), for inactives: at the top dose activity change, negative = inhibition, hits mostly inhibitors; AID 504339; further: potency means the concentration at half of the fitted maximal effect; on the % scale 0 is the no-effect control and ±100 the full control effect; nearly all actives have a fitted effect of over 50% in size
An asterisk follows results filed as active; ? = inconclusive; · = no result given; ! = not active in a repeat; [ ] = another dose, or the depositor's remark. Rows were chosen to be rich in hits. Some 12% of all compounds tested hit in one or more screens of this group. Unless noted, the call rests on the fitted dose curve; in most records, active means well fitted curve in the direction sought with a large enough effect; inconclusive means small, poorly fitted or top-dose-only effect, or another doubt; inactive means no such curve, though single readings can be large; an effect the other way counts as inactive or inconclusive.

SMILES	HP1b binding inh	PLK1 PBD block	PI5P4Ka inh	G9a inh	BAZ2B block	JMJD2A Tudor inh
COc1ccc(-c2nnc3n2N(C(C)=O)C(c2ccc(Cl)c(Cl)c2)=C(C(C)=O)S3)cc1	22%	·	·	3%[59 µM]	-3%	-5%
Cc1ccc(-c2ccc(/C=N/NC(=O)Cc3nnc(N)s3)o2)cc1Cl	36%	1%	?	17%[12.7 µM]	-18%	-14%
Cc1ccc(N2CC(C(=O)NCCS(=O)(=O)N3CCN(c4ccccc4F)CC3)CC2=O)cc1 (stereo not drawn)	1%	11µM*	?	-8%[59 µM]	-15%	16µM*!
Cc1ccc(-c2nc(SCC(=O)N3CCc4ccccc43)c3c(=O)n(C)c(=O)n(C)c3n2)cc1	15%[57 µM]	·	·	23%[59 µM]	1%	-11%
O=S(=O)(N/N=C\c1cccnc1)c1ccccc1	30%	0%	3	10µM*	-1%	-18%
C/C(=N\NC(=O)Cc1c(F)cccc1Cl)c1cccnc1	58%	2%	2	50µM*	-2%	-13%
CSc1ccccc1NC(=O)C(C)N(C)CC(=O)N1CCN(Cc2ccccc2)CC1 (stereo not drawn)	?	-2%	-7	·	·	10µM*
Cc1ccc(-c2cccc(NC(=O)C3C(C(=O)O)[C@@H]4C=C[C@H]3C4)c2)o1 (stereo partly drawn)	6%	-4%	-26	16µM*	?	-25%
CCCC(C(=O)O)N1C(=O)/C(=C/c2cccn2C)SC1=S (stereo not drawn)	-11%	57%	-19	-38%[59 µM]	?	?
Clc1ccc(-c2nnc(CSc3nnc(-c4cccs4)o3)o2)cc1	31%	1%	-13	-34%[59 µM]	-1%	4%
COC(=O)CCC(=O)Nc1sc(C)c(C)c1C(N)=O	?	4.7µM*	-27	2.8µM*	-15%	?
COc1ccccc1CNc1ccc(-c2nc(-c3ccccn3)no2)cc1[N+](=O)[O-]	51%	·	·	2%[59 µM]	13%	-17%
COc1ccccc1C(=O)COC(=O)c1cnc(C)cn1	18%	-22%	5	5%[12.7 µM]	11%	-3%
CC(C)=NOc1cc(NC(=O)CCl)cc([N+](=O)[O-])c1	42%	?	1	56µM*	-11%	-12%
C[C@@H]1CN([C@H](C)CO)C(=O)CCCn2nncc2CO[C@H]1CN(C)C(=O)NC1CCCCC1	·	-3%	3	·	·	·
Cc1ccc(Oc2ccccc2/C=C2\SC(=O)N(C)C2=O)cc1	86%	-7%	·	55%[59 µM]	20%	17%
C=CCN(CC=C)CCCOc1ccc(C)cc1OC	?	-17%	-3	25µM*	25µM*	0.32µM*
CC(NC(=O)c1cc(S(=O)(=O)N2CCCC2)ccc1Cl)c1ccccn1 (stereo not drawn)	34%	0%	0	-6%[2.33 µM]	4%	0%
COc1cc(C2CC(=O)N3CN(c4ccccc4C)CSC3=C2C#N)cc(OC)c1OC (stereo not drawn)	·	·	·	1.4µM*	?	·
N#Cc1ccc(CC(=O)c2ccccc2)[nH]c1=O	2%	-9%	-17	·	·	-25%
O=C(O)c1cc2ccc3ccccc3c2[nH]1	24%	-14%	·	?	-10%	-12%
COc1ccc([C@H]2Sc3ccccc3N(CCN(C)C)C(=O)[C@H]2OC(C)=O)cc1	·	·	·	20%[21.5 µM]	·	·
CCN(CC(=O)Nc1ccccc1OC)CC(=O)Nc1ccccc1-c1ccccc1	?	-6%	1	50µM*	28µM*	2.2µM*
Cc1c(C(=O)Nc2ccc(N3CCOCC3)cc2)oc2ccccc12	1%	-1%	-1	?	3%	56µM*
Cc1cc(N2C(=O)C(O)=C(C(=O)c3cc4ccccc4o3)C2c2cccs2)no1 (stereo not drawn)	-2%[57 µM]	?	-26	35µM*	?	?
SMILES	HP1b binding inh	PLK1 PBD block	PI5P4Ka inh	G9a inh	BAZ2B block	JMJD2A Tudor inh
CC1(c2ccc([N+](=O)[O-])cc2)Nc2ccccc2S1 (stereo not drawn)	?	6.7µM*	7	28µM*	13µM*	40µM*
Cc1occc1C(=O)N1CCN(S(=O)(=O)c2ccccc2)CC1	9%	-12%	1	·	-12%	-9%
COCCNC(=O)C1(C)CCN(C(=O)/C=C/c2ccccc2)C1 (stereo not drawn)	·	-12%	-1	·	·	·
COc1ccc(NS(=O)(=O)c2ccc(N3CCCCC3)c(N)c2)cc1	-17%	-19%	-1	13%[2.33 µM]	?	?
CCCCCCCc1n[nH]c(=S)n1Cc1ccccc1	28%	-9%	5	·	-3%	?
CC(=O)c1c(C)[nH]c(C2=NNC(=NC(C)(C)C)SC2)c1C	27%	-4%	0	32µM*	·	-15%
O=C(NC(=S)NNC(=O)c1ccccc1[N+](=O)[O-])c1ccccc1	?	?	?	2.5µM*	-3%	28µM*
O=C(CN1C(=O)NC2(CCCCC2)C1=O)NCCCSc1ccccc1	21%	-7%	-4	14%[12.7 µM]	9%	-3%
CC(Nc1nc(=S)nc(Nc2ccc(F)cc2)[nH]1)c1ccccc1 (stereo not drawn)	-11%	13µM*	-8	·	-13%	-26%
COc1cccc(Nc2nc(-c3ccc(O)cc3)cs2)c1	-9%	-16%	·	50µM*	?	?
O=[N+]([O-])c1ccccc1S(=O)(=O)N1CCCCC1	26%	27µM*	-5	14%[59 µM]	-8%	-13%
O=C(CNc1ccccc1F)Nc1cccc(S(=O)(=O)N2CCCCC2)c1	14%	-25%	-2	?	-1%	-18%
CCOC(=O)c1c(NC(=O)c2cc(=O)c3ccc(C)cc3o2)sc(C)c1C	27%	·	·	-3%[59 µM]	1%	-15%
CN(C)C(=O)COC(=O)c1ccc(S(=O)(=O)NCc2ccco2)cc1	?	27µM*	-17	?	?	-6%[11.4 µM]
Cc1cc2nc(-c3nnnn3-c3c(C)cccc3C)c(=O)[nH]c2cc1C	·	5%	-2	·	·	·
COc1cc(CN2CCCC(CO)(Cc3cccc(Cl)c3)C2)cc(OC)c1O (stereo not drawn)	6%	-23%	-1	50µM*	-25%	-24%
COc1ccc(NC2CCCN(C(=O)CCn3cccn3)C2)cc1 (stereo not drawn)	18%	-11%	-2	-1%	-20%	-16%
CC(=O)c1c(C)[nH]c(C(=O)NNC(=O)COc2cc(C)cc(C)c2)c1C	17%	-1%	0	50µM*	-26%	-14%
CN(CC(=O)Nc1ccccc1Cl)C(=O)c1cccc(-n2cccc2)c1	-9%	-6%	-21	-4%[12.7 µM]	?	-30%

Compound activity from PubChem BioAssay.
